PubChem BioAssay (Tox21)
Results filed as inconclusive are left out. Entries that show only a call come without a potency. Calls of active or inactive are those of the source. The call rests on the fitted dose curve; in most records, active means well fitted cell-killing curve with a large enough effect in the repeat runs; inconclusive means weak or mixed curves, or effect the other way; inactive means flat fitted curve, though single readings scatter.

Experiment: qHTS RealTime-Glo MT Cell Viability Assay in HEK293 cells - 24 hour (AID 1224886); further: nearly all actives have a fitted effect of over 50% in size
Settings: RealTime-Glo luminescence; series mostly up to 76.8 µM
From the text: National Center for Advancing Translational Sciences [NCATS]
NIH Chemical Genomics Center [NCGC]
U.S. Environmental Protection Agency [EPA]
National Institutes of Environmental Health Sciences [NIEHS]
National Toxicology Program [NTP]
U.S. Food and Drug Administration [FDA]
Measure of cell viability is critical in the cell-base assay. Analysis of cell viability is necessary for the characterization of cell responses to cytotoxic drugs and environmental stress. A RealTime-Glo MT Cell Viability Assay to monitor cell viability in real time of continues cell culture during 40 hours of compound treatment was used to screen Tox21 10K library compounds in Hek293 cells. The RealTime-Glo MT Cell Viability Assay is a nonlytic, homogeneous, bioluminescent method to measure cell viability in real time using a simple, plate-based method. The assay involves adding NanoLuc luciferase and a cell-permeant prosubstrate to cells in culture. Viable cells reduce the proprietary prosubstrate to generate a substrate for NanoLuc luciferase. This substrate diffuses from cells into the surrounding culture medium, where it is rapidly used by the NanoLuc Enzyme to produce a luminescent signal. The signal correlates with the number of viable cells, making the assay well suited for cytotoxicity studies.
Tox21 Assay Protocol Summary:
The mixture of Hek293 cell suspension and reagents were dispensed at 600cells/6 ul/well in 1536-well tissue culture treated black solid bottom plates using a Multidrop dispenser. After the assay plates were incubated at a 37 C/5% CO2 incubator for 5 hours, 23 nL of compounds dissolved in DMSO, positive and negative controls was transferred to the assay plate by a pintool work station. The plates were incubated at 37 C for 40 hours. The luminescence intensity were measured at 0h, 8h, 16h, 24h, 32h and 40h time points using ViewLux plate reader during compound treatment.
Potency means the concentration at half of the fitted maximal effect.

Q: For `Nc1cnn(-c2ccccc2)c(=O)c1Cl`, which Potency is on record?
A: Its Potency is “inactive”.

Q: For `Cc1cccc(C#N)c1`, which Potency is on record?
A: The Potency was “inactive”.

Q: For `CC(C)[N+](=O)[O-]`, which Potency is on record?
A: Its Potency is “inactive”.

Q: For `CC(C)(C)NCC(O)c1cc(Cl)c(N)c(Cl)c1` (stereo not given), which Potency is on record?
A: The Potency was “inactive”.

Q: Which Potency does the source give for `CN1C(=S)CN=C(c2ccccc2)c2cc(Cl)ccc21` here?
A: Its Potency is “inactive”.

Q: With `COC(=O)COc1ccc(Cl)cc1Cl` as the compound, how does the Potency read?
A: Its Potency is “inactive”.

Q: With `N#Cc1c(Cl)cccc1Cl` as the compound, how does the Potency read?
A: Its Potency is “inactive”.

Q: Which Potency does the source give for `CSc1ccc(C(=O)C(C)(C)N2CCOCC2)cc1` here?
A: Its Potency is “inactive”.

Q: With `CCOP(=O)(OCC)OP(=O)(OCC)OCC` as the compound, how does the Potency read?
A: Its Potency is “inactive”.

Q: With `O=C1OC(=O)C2C1C1(Cl)C(Cl)=C(Cl)C2(Cl)C1(Cl)Cl` (stereo not given) as the compound, how does the Potency read?
A: The Potency was “inactive”.

Q: For `C[C@H]1CCC[C@H](O)CCCCCc2cc(O)cc(O)c2C(=O)O1`, which Potency is on record?
A: The Potency was 34.9 µM (active).

Q: Which Potency does the source give for `O=CNC(N1CCN(C(NC=O)C(Cl)(Cl)Cl)CC1)C(Cl)(Cl)Cl` (stereo not given) here?
A: The Potency was “inactive”.

Q: With `CC(C)CC(N(C)C)C1(c2ccc(Cl)cc2)CCC1` (stereo not given) as the compound, how does the Potency read?
A: Its Potency is “inactive”.

Q: With `Fc1cc(Br)ccc1CBr` as the compound, how does the Potency read?
A: Its Potency is “inactive”.

Q: With `O=[N+]([O-])c1ccc(CBr)cc1` as the compound, how does the Potency read?
A: The Potency was “inactive”.

Q: Which Potency does the source give for `CNC(=O)Oc1ccc(N(C)C)c(C)c1` here?
A: Its Potency is “inactive”.

Q: For `ClCCCN1CCN(c2cccc(Cl)c2)CC1`, which Potency is on record?
A: The Potency was “inactive”.

Q: Which Potency does the source give for `CS(=O)(=O)c1cc(C(F)(F)F)ccc1C(=O)c1cnoc1C1CC1` here?
A: The Potency was “inactive”.

Q: For `C(CCOCC1CO1)COCC1CO1` (stereo not given), which Potency is on record?
A: Its Potency is “inactive”.

Q: With `CN1CCC(O)(c2ccc(F)cc2)C(C(=O)c2ccc(F)cc2)C1` (stereo not given) as the compound, how does the Potency read?
A: The Potency was “inactive”.

Q: For `C#CCN1C(=O)COc2cc(F)c(N3C(=O)C4=C(CCCC4)C3=O)cc21`, which Potency is on record?
A: Its Potency is “inactive”.

Q: For `OCCBr`, which Potency is on record?
A: Its Potency is “inactive”.

Q: With `C=C(C)[C@@H]1CC=C(C=O)CC1` as the compound, how does the Potency read?
A: Its Potency is “inactive”.

Q: With `OC(c1ccc(F)cc1)(c1cncnc1)c1ccccc1Cl` (stereo not given) as the compound, how does the Potency read?
A: Its Potency is “inactive”.

Q: For `OCCSCSCCO`, which Potency is on record?
A: The Potency was “inactive”.

Q: Which Potency does the source give for `CNC(=O)Oc1ccccc1C1OCCO1` here?
A: Its Potency is “inactive”.

Q: For `OC(c1ccccc1)(c1ccccc1)C1CCNCC1`, which Potency is on record?
A: Its Potency is “inactive”.

Q: Which Potency does the source give for `ClC(Cl)Br` here?
A: The Potency was “inactive”.

Q: With `CC(C)COP(=O)(OCC(C)C)OCC(C)C` as the compound, how does the Potency read?
A: Its Potency is “inactive”.

Q: With `CCc1cc2c(s1)-n1c(C)nnc1CN=C2c1ccccc1Cl` as the compound, how does the Potency read?
A: Its Potency is “inactive”.

Q: For `O=C(N[C@H]1CN2CCC1CC2)c1cc2ccoc2cn1`, which Potency is on record?
A: Its Potency is “inactive”.

Q: With `CCOP(=O)(N=C1SCCS1)OCC` as the compound, how does the Potency read?
A: The Potency was “inactive”.

Q: With `O=C1OC(CCN2CCCCC2)OC1(c1ccccc1)c1ccccc1` (stereo not given) as the compound, how does the Potency read?
A: The Potency was “inactive”.

Q: Which Potency does the source give for `CCS(=O)(=O)C(C)(C)S(=O)(=O)CC` here?
A: The Potency was “inactive”.

Q: With `C[C@]12CC[C@H]3[C@@H](CC=C4C[C@@H](O)CC[C@@]43C)[C@@H]1CC[C@@H]2O` as the compound, how does the Potency read?
A: The Potency was “inactive”.

Q: With `CCOC(=O)N(C)C(=O)CSP(=S)(OCC)OCC` as the compound, how does the Potency read?
A: Its Potency is “inactive”.

Q: Which Potency does the source give for `Cc1cc(C)nc(Nc2ccccc2)n1` here?
A: Its Potency is “inactive”.

Q: With `OC(Cn1cncn1)(c1ccc(F)cc1)c1ccccc1F` (stereo not given) as the compound, how does the Potency read?
A: The Potency was “inactive”.

Q: With `CCOP(=S)(Oc1cnc(C(C)(C)C)nc1)OC(C)C` (stereo not given) as the compound, how does the Potency read?
A: Its Potency is “inactive”.

Q: With `C=CCC1=C(C)[C@@H](OC(=O)[C@@H]2[C@@H](C=C(C)C)C2(C)C)CC1=O` as the compound, how does the Potency read?
A: Its Potency is 12.3 µM (active).
